Experimental data reported in PubChem BioAssay (NCATS).
Several values for one entry are separate records, joined by “and”; a condition that tells them apart may be missing. Identical values can stand only once. Inconclusive results are not listed. Entries that show only a call come without a potency. Activity calls are given as the source filed them. Unless noted, calls follow the shape of the full dose curve.

Legend:
[1] = Cell Viability - BJ (AID 421); conditions: BJ fibroblast viability, qHTS;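 also: potency is read from the fitted curve at half-maximal effect; cells exposed to compound for 40 hours at 37 °C before readout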
Procedure, shortened: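 Luminescent ATP signal (CellTiter-Glo, 20 min at room temperature) served as the read-out of viable BJ cells after 40 hours of compound treatment. Responses were scaled between DMSO and 100 uM tamoxifen, and AC50 values were obtained by Hill modeling.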

[2] = Cell Viability - HepG2 (AID 433); conditions: qHTS;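 also: potency is read from the fitted curve at half-maximal effect; potency for ATP loss meaning cytotoxicity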
Procedure, shortened: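 HepG2 cells, 1500 per well, treated 40 hr at 37 °C in complete medium; viability from intracellular ATP by CellTiter-Glo luminescence. Normalized to DMSO and 100 uM tamoxifen; AC50 from Hill fit of qHTS concentration-response.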

[3] = Cell Viability - MRC5 (AID 434); conditions: MRC5 lung fibroblast viability, qHTS;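 also: potency is read from the fitted curve at half-maximal effect; potency reflects cytotoxicity seen as loss of intracellular ATP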
Procedure, shortened: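 MRC5 normal human lung fibroblasts, 1500 cells/well, exposed to compound for 40 hr at 37 C. Cellular ATP was read by CellTiter-Glo luminescence; data normalized to DMSO and 100 uM tamoxifen, with AC50 from Hill fits.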

[4] = MultiTox-Fluor Cytotoxicity Assay - LYMP1-001 - Live Cells (AID 947; active = well fitted cell-killing curve with a large enough effect); conditions: LYMP1-001 lymphoblastoid cells, live-cell protease fluorescence viability; series mostly up to 92.2 µM
[5] = target: Estrogen receptor (Homo sapiens) (UniProt P03372); experiment: qHTS assay for small molecule antagonists of estrogen receptor alpha signaling (AID 588513; active = well fitted curve in the direction sought with a large enough effect in the signal ratio, with a control signal flat, not every such curve was filed as active; the % refers to the signal ratio); conditions: ER-alpha-UAS-bla HEK293, beta-lactamase ratio, antagonist mode; series mostly up to 76.9 µM
Chain of Estrogen receptor (Homo sapiens) (P03372 whole entry, looked up): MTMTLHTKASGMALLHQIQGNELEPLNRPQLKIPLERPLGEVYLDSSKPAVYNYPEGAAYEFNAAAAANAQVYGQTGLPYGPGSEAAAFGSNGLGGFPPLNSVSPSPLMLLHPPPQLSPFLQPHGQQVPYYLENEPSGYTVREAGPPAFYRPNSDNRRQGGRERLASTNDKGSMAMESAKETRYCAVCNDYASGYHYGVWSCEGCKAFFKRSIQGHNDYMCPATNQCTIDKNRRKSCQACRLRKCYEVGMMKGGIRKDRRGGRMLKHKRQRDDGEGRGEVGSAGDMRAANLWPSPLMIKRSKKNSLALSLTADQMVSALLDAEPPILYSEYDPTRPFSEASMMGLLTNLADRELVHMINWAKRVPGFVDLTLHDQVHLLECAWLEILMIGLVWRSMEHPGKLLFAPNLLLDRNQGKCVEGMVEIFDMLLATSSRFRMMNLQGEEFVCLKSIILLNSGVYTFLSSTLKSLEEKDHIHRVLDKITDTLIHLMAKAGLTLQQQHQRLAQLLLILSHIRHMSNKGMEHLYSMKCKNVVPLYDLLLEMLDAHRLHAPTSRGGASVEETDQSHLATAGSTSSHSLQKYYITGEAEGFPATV
Procedure, shortened: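 ER-alpha-UAS-bla GripTite HEK 293 cells in 2% charcoal/dextran-treated FBS medium; compounds titrated (1:2, duplicate), then stimulated with 0.5 nM 17-beta-estradiol for 18 h at 37C. CCF4 beta-lactamase fluorescence; Hill-fit IC50 and efficacy.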

[6] = target: Bile acid receptor (Homo sapiens) (UniProt Q96RI1); experiment: qHTS assay for small molecule agonists of farnesoid X receptor signaling (AID 588527); conditions: HEK293T FXR-UAS-bla, beta-lactamase ratio, 16 h; stronger effect = higher value
Chain of Bile acid receptor (Homo sapiens) (Q96RI1 whole entry, looked up): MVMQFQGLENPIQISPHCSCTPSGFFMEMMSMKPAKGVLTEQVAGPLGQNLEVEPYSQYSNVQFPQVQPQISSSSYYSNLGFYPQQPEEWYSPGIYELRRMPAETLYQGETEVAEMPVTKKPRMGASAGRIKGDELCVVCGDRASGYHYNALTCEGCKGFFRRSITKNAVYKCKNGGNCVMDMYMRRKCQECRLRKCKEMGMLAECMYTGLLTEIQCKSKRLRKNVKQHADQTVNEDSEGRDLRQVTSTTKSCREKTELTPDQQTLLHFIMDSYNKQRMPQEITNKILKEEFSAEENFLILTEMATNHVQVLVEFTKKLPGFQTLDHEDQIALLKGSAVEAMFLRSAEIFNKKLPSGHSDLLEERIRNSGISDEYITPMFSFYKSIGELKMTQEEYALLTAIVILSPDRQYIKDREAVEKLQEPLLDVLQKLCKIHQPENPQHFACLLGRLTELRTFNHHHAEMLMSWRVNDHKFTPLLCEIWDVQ
Procedure, shortened: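 FXR-UAS-bla HEK293T, 10% dialyzed FBS; cpds up to 92 uM titration, 16 h 37 C; CCF4 dye 2 h RT; fluorescence. Normalized to chenodeoxycholic acid 100 uM (100%) and DMSO (0%); Hill fit gives EC50, efficacy.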

[7] = target: Peroxisome proliferator-activated receptor delta (Homo sapiens) (UniProt Q03181); experiment: qHTS assay for small molecule agonists of peroxisome proliferator-activated receptor delta signaling (AID 588534); conditions: HEK293T PPARdelta-UAS-bla, beta-lactamase ratio, 18 h; series mostly up to 76.7 µM
Chain of Peroxisome proliferator-activated receptor delta (Homo sapiens) (Q03181 whole entry, looked up): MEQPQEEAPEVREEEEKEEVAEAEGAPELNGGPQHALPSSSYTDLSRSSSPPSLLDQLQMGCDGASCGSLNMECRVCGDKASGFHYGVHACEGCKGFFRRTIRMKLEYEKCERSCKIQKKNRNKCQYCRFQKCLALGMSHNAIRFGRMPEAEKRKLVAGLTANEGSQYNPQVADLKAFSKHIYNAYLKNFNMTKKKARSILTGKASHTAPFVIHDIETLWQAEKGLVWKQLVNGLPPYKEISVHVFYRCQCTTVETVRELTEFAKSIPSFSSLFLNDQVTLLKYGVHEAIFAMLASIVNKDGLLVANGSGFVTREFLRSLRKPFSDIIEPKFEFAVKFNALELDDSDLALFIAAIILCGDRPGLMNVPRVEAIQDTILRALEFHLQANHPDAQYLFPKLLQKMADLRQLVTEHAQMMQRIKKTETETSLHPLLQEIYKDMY
Procedure, shortened: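 Cells carrying a PPAR-delta beta-lactamase reporter were treated with compounds for 18 h at 37 °C in agonist mode. CCF4 fluorescence was read after 2 h; EC50 and efficacy from Hill fits.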

[8] = qHTS assay for small molecule antagonists of peroxisome proliferator-activated receptor delta signaling (AID 588535; active = well fitted inhibition curve with a large enough effect in the signal ratio, with a control signal flat, not every such curve was filed as active; the % refers to the signal ratio;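 as to max response: cells co-treated with a PPAR-delta agonist as stimulator during compound exposure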); conditions: HEK293T PPARd-UAS-bla, beta-lactamase FRET ratio, 18 h; 460 nm channel
Procedure, shortened: (§1)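 Antagonist-mode beta-lactamase reporter (GeneBLAzer PPAR-delta-UAS-bla) in HEK293T cells, 2% charcoal/dextran FBS, 4000 cells/well. Compound titrations, 18 h at 37 C; CCF4 ratio read, IC50 and efficacy from Hill fits.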

[9] = target: Peroxisome proliferator-activated receptor delta (Homo sapiens) (UniProt Q03181); experiment: as above; conditions: HEK293T PPARd-UAS-bla, beta-lactamase FRET ratio, 18 h; series mostly up to 76.7 µM
Procedure, shortened: as §1

[10] = target: Peroxisome proliferator-activated receptor gamma (Homo sapiens) (UniProt P37231); experiment: qHTS assay for small molecule agonists of peroxisome proliferator-activated receptor gamma signaling (AID 588536; active = well fitted curve in the direction sought with a large enough effect in the signal ratio, with a control signal flat, not every such curve was filed as active; the % refers to the signal ratio); conditions: HEK293 PPARg-UAS-bla, beta-lactamase ratio, 16 h, percent of rosiglitazone response, DMSO as zero; series mostly up to 76.7 µM
Chain of Peroxisome proliferator-activated receptor gamma (Homo sapiens) (P37231 whole entry, looked up): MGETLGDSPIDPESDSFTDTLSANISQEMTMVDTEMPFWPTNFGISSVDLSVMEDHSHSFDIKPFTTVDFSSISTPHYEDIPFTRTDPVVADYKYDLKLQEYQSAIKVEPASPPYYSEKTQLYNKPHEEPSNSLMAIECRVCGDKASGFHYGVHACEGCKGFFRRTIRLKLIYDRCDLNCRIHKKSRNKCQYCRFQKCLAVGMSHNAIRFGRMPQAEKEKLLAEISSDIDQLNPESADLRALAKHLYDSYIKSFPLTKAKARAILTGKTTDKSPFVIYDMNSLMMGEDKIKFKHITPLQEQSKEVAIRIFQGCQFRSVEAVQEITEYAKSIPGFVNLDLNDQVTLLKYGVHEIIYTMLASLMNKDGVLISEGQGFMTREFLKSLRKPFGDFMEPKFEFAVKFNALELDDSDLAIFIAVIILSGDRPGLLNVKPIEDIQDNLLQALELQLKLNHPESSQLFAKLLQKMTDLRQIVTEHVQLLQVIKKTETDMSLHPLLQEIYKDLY
Procedure, shortened: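 PPAR-gamma-UAS-bla HEK293 cells in medium with 1% charcoal/dextran-treated FBS were exposed to compounds for 16 h at 37 C. Beta-lactamase activity was read with CCF4 substrate (405 nm excitation, 460/530 nm emission).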

[11] = target: Vitamin D3 receptor (Homo sapiens) (UniProt P11473); experiment: qHTS assay for small molecule antagonists of vitamin D receptor signaling (AID 588541); conditions: HEK293T VDR-UAS-bla, beta-lactamase ratio, antagonist mode; series mostly up to 76.7 µM;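 also: receptor activated by calcitriol during compound treatment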
Chain of Vitamin D3 receptor (Homo sapiens) (P11473 whole entry, looked up): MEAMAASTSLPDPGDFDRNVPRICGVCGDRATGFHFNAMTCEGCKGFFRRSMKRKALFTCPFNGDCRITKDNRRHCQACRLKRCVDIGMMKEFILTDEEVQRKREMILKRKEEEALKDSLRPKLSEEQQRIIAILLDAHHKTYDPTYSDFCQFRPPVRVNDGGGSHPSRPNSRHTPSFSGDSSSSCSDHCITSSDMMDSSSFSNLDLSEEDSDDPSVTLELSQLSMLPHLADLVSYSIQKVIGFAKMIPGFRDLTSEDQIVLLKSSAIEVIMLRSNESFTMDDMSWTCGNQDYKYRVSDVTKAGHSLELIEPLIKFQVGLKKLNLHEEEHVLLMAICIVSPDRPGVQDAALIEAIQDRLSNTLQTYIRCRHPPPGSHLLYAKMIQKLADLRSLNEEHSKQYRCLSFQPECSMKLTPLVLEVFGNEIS
Procedure, shortened: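 VDR-UAS-bla HEK293T cells in 2% charcoal-stripped FBS were stimulated with 1-alpha,25-dihydroxyvitamin D3 (3 nM final) plus compound for 16 h at 37 C. The beta-lactamase CCF4 readout was normalized to 50 nM agonist and DMSO, and Hill fits gave IC50.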

[12] = target: Thyroid hormone receptor beta (Homo sapiens) (UniProt P10828); experiment: qHTS assay for small molecule agonists of thyroid hormone receptor beta signaling (AID 588545); conditions: TR-UAS-bla GripTite HEK 293, beta-lactamase ratio, agonist mode, 18 h; series mostly up to 76.7 µM
Chain of Thyroid hormone receptor beta (Homo sapiens) (P10828 whole entry, looked up): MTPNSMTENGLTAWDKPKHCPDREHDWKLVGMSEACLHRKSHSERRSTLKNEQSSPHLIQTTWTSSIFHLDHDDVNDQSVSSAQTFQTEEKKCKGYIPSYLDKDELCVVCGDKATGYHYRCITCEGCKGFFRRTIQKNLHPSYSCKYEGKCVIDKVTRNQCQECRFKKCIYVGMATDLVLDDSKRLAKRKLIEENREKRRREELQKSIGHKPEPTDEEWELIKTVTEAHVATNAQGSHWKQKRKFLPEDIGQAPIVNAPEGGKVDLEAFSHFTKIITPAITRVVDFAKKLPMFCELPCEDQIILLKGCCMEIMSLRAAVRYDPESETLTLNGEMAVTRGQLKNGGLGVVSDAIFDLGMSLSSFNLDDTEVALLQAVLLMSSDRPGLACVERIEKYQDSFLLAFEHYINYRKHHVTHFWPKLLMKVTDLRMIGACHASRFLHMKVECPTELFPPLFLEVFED
Procedure, shortened: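 TR-UAS-bla-GripTite HEK 293 cells in medium with 2% charcoal/dextran FBS, 0.1 mM NEAA and 1 mM sodium pyruvate were treated with titrated compounds for 18 hrs at 37 C. Beta-lactamase reporter was read with CCF4 dye (ex 405, em 460/530 nm); EC50 from Hill fits.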

[13] = target: Thyroid hormone receptor beta (Homo sapiens) (UniProt P10828); experiment: qHTS assay for small molecule antagonists of thyroid hormone receptor beta signaling (AID 588547; active = well fitted inhibition curve with a large enough effect in the signal ratio, with a control signal flat, not every such curve was filed as active; the % refers to the signal ratio;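 also: cells stimulated with 0.4 nM T3 agonist during compound exposure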); conditions: TR-UAS-bla HEK293, beta-lactamase ratio, antagonist mode, 18 h
Procedure, shortened: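 TR-UAS-bla GripTite HEK293 cells in 2% charcoal/dextran FBS medium; compounds 0.59 nM to 92 uM with T3 at 0.4nM final, 18 h at 37 C. Beta-lactamase read by CCF4 fluorescence (460/530 nm); Hill fits gave IC50 and efficacy.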

[14] = qHTS assay for small molecule activators of the p53 signaling pathway (AID 651743; active = well fitted activation curve with a large enough effect in the signal ratio, not every such curve was filed as active; the % refers to the signal ratio); conditions: HCT-116 p53RE-bla, beta-lactamase FRET ratio, 16 h; activation: stronger effect = higher value
Procedure, shortened: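 p53RE-bla HCT-116 cells carrying a beta-lactamase reporter under p53 response elements were exposed to compounds for 16 hours at 37 C. Reporter activity read as fluorescence after 2 hours at room temperature with LiveBLAzer B/G FRET substrate.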

[15] = qHTS assay for small molecule disruptors of the mitochondrial membrane potential - 1 hr assay (AID 651754); conditions: series mostly up to 92.2 µM; also: nearly all actives have a fitted effect of over 35% in size
Procedure, shortened: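 HepG2 cells, attached overnight, were exposed to compound for 1 hr at 37C, then stained 30 min with a potentiometric dye. Ratio of red aggregate (590nm) to green monomer (535nm) fluorescence reports membrane potential; collapse shifts signal toward green.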

[16] = qHTS assay for small molecule agonists of the antioxidant response element (ARE) signaling pathway (AID 651741; active = well fitted activation curve with a large enough effect in the signal ratio; the % refers to the signal ratio; also: potency is read from the fitted curve at half-maximal effect); conditions: HepG2 ARE-bla reporter, beta-lactamase FRET ratio, 16 h; series mostly up to 96 µM
Procedure, shortened: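 CellSensor ARE-bla HepG2 cells (2,000/well) carrying ARE-driven beta-lactamase, exposed 16 h at 37 C. LiveBLAzer B/G FRET substrate added for 2 h at room temperature; fluorescence intensity read.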

[17] = target: Glucocorticoid receptor (Homo sapiens) (UniProt P04150); experiment: qHTS assay for small molecule agonists of glucocorticoid receptor signaling (AID 588532; active = well fitted curve in the direction sought with a large enough effect in the signal ratio, with a control signal flat; the % refers to the signal ratio); conditions: HeLa MMTV-bla, beta-lactamase ratio, agonist, 18 h; stronger effect = higher value; percent of dexamethasone control, DMSO zero
Chain of Glucocorticoid receptor (Homo sapiens) (P04150 whole entry, looked up): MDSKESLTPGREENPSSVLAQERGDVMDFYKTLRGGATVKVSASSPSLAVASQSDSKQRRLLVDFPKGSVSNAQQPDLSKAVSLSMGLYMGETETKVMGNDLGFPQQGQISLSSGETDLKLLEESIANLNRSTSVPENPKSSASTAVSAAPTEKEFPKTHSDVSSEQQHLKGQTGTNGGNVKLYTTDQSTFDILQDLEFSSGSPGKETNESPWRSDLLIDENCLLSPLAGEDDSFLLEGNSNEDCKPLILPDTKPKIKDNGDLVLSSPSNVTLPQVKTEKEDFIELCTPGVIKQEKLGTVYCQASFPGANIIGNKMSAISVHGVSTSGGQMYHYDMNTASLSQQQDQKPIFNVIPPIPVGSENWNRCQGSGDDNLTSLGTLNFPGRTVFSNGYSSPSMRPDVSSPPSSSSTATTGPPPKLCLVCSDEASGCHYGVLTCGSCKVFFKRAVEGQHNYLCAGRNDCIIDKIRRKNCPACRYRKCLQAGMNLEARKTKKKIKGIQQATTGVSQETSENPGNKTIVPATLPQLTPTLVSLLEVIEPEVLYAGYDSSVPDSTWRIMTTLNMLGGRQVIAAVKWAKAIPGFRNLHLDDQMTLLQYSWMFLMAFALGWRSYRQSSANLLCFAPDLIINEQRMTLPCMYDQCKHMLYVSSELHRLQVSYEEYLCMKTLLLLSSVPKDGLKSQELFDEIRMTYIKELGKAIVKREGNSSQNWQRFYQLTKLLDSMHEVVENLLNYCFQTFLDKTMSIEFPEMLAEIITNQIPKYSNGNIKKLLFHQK
Procedure, shortened: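 MMTV-bla HeLa beta-lactamase reporter cells in 1% charcoal/dextran FBS medium, compounds up to 92 uM for 18 h at 37 C, CCF4 readout; normalized to 0.1 uM dexamethasone (100%), EC50 and efficacy from Hill fits.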

[18] = target: Glucocorticoid receptor (Homo sapiens) (UniProt P04150); experiment: qHTS assay for small molecule antagonists of glucocorticoid receptor signaling (AID 588533; active = well fitted inhibition curve with a large enough effect in the signal ratio, with a control signal flat, not every such curve was filed as active; the % refers to the signal ratio); conditions: HeLa MMTV-bla, GRE beta-lactamase ratio, antagonist mode, 18 h; series mostly up to 76.8 µM
Procedure, shortened: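 Antagonist-mode qHTS: compound titrations added to GRE-bla HeLa cells, then dexamethasone 2 nM final; 18 h, 37 C. CCF4 FRET fluorescence normalized to dexamethasone and DMSO; IC50 from Hill fit.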

[19] = target: Peroxisome proliferator-activated receptor gamma (Homo sapiens) (UniProt P37231); experiment: qHTS assay for small molecule antagonists of peroxisome proliferator-activated receptor gamma signaling (AID 588537; active = well fitted inhibition curve with a large enough effect in the signal ratio, with a control signal flat, not every such curve was filed as active; the % refers to the signal ratio;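 also: reporter cells co-stimulated with 50 nM rosiglitazone agonist during compound treatment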); conditions: HEK293 PPARg-UAS-bla, beta-lactamase ratio, antagonist mode; series mostly up to 76.8 µM
Procedure, shortened: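 PPARγ-UAS-bla HEK293 cells (3000/well) in 1% charcoal/dextran-stripped FBS are treated with compound, then stimulated with 50 nM rosiglitazone for 16 h at 37 °C. Read-out is CCF4 β-lactamase fluorescence after 2 h at RT. IC50 comes from Hill fits normalised to rosiglitazone and DMSO.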

[20] = Cell Viability - N2a (AID 540; active = well fitted cell-killing curve with a large enough effect; also: nearly all actives have a fitted effect of over 45% in size); conditions: N2a mouse neuroblastoma cell viability; activity change, negative = cytotoxicity: at 92.2 µM (top of the series)
Procedure, shortened: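 Mouse neuroblastoma N2a cells, 1500/well, exposed to compounds 40 h at 37 °C in complete medium. Viability measured as cellular ATP by CellTiter-Glo luminescence; AC50 from Hill fits of concentration-response.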

Row | SMILES | Potency [1] | Potency [2] | Potency [3] | outcome [4] | Potency [5] | activation [6] | outcome [7] | max response [8] | outcome [9] | outcome [10] | outcome [11] | Potency [12] | activity change % (negative = inhibition) [13] | activation [14] | Potency [15] | Potency [16] | activation [17] | outcome [18] | Potency [19] | Potency [20]
1 | O=[N+]([O-])c1cc(Cl)c(Cl)c(Cl)c1 | > 92 µM (inactive) | > 92 µM (inactive) | > 92 µM (inactive) | inactive | inactive | -2.43% (inactive) | inactive | 30.2% | inactive | inactive | inactive | inactive | 3.05% (inactive) | -1.35% (inactive) | inactive | – | – | – | – | –
2 | CCCC[N+](=O)[O-] | > 92 µM (inactive) | > 92 µM (inactive) | > 92 µM (inactive) | inactive | inactive | -0.886% (inactive) | – | – | – | – | inactive | inactive | 2.77% (inactive) | – | inactive | inactive | – | – | – | –
3 | O=C(O)C(Br)CBr (stereo not given) | > 92 µM (inactive) | > 92 µM (inactive) | > 92 µM (inactive) | – | inactive | – | inactive | 31.3% | – | – | – | inactive | 10.8% (inactive) | 3.2% (inactive) | – | 42.2 µM (active) | -2.23% (inactive) | – | – | –
4 | Cc1ccc(OP(=O)(Oc2ccc(C)cc2)Oc2ccc(C)cc2)cc1 | > 92 µM (inactive) | > 92 µM (inactive) | – | inactive | – | – | inactive | 2.39% and -12% | – | – | inactive | inactive | -7.32% (inactive) and 3.64% (inactive) | 0.798% (inactive) and -5.64% (inactive) | – | – | -0.0057% (inactive) and -10.3% (inactive) | inactive | inactive | –
5 | ClC(Cl)Br | > 92 µM (inactive) | – | – | inactive | inactive | – | inactive | -6.86% | – | inactive | inactive | inactive | 9.06% (inactive) | – | inactive | – | -5.41% (inactive) | inactive | inactive | inactive
6 | CCSC(=O)N1CCCCCC1 | > 92 µM (inactive) | – | > 92 µM (inactive) | – | inactive | – | inactive | -18% | – | inactive | inactive | inactive | -3.1% (inactive) and -10.9% (inactive) | – | inactive | 66.8 µM (active) | – | – | inactive | inactive
7 | Cc1cc(N=Nc2ccccc2C)ccc1N | > 92 µM (inactive) | – | > 92 µM (inactive) | inactive | – | -3.42% (inactive) and -2.58% (inactive) | inactive | -21.5% | inactive | inactive | inactive | inactive | -2.95% (inactive) and 5.44% (inactive) | – | – | 1.88 µM (active) and 4.86 µM (active) | -7.11% (inactive) | – | – | –
8 | C=CC(=O)OCCN(C)C | > 92 µM (inactive) | – | – | inactive | – | – | inactive | 29.8% | inactive | – | inactive | inactive | -23.4% (inactive) | 0.0499% (inactive) | – | inactive | 1.15% (inactive) | – | – | –
